# High-throughput results as filed in PubChem.
# Most compounds without a hit are left out; they make up all but 7.5% or so of the library.
# Luc counter: Counterscreen for Luciferase (Kinase-Glo TM) Inhibition. Luciferin 4-monooxygenase (Photuris pensylvanica), Q27757. Kinase-Glo luciferase, ATP luminescence, 8 min. Potency, µM (titrated, usually from 38.3 µM), without a hit: at the top dose activity change, negative = inhibition, actives largely listed as inhibitors. actives 0.28% (n = 200,000); also: % is scaled to controls: 0 for no effect and ±100 for the full control effect; nearly all actives have a fitted effect of over 60% in size
#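 Compounds were added to a substrate mix at pH 7.2 (50 mM imidazole, 10 uM ATP, within the enzyme's linear range), followed by Kinase-Glo detection reagent; luminescence was measured after 8 minutes at ambient temperature.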
# Rab9 promoter act: qHTS Assay for Rab9 Promoter Activators; Potency, µM (highest dose often 9.22 µM), for inactives: top-dose activation, negative = inhibition, usual class: activators; AID 485297, 2010; Huh7 Rab9 promoter-luciferase reporter, luminescence, 24 h; actives 2.8% (n = 320,000); also: % of control where 0% means no effect; nearly all actives have a fitted effect of over 60% in size
#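 Huh7 reporter line, Rab9 promoter upstream of luciferase. Compound exposure 24 h at 37 °C in reduced-serum medium with 10% FBS. Read-out: luminescence.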
# ELG1 genotox: qHTS screen for small molecules that induce genotoxicity in human embryonic kidney (HEK293T) cells expressing luciferase-tagged ELG1 | HEK293T ELG1-luciferase reporter, luminescence, 16 h | Potency, µM (titrated, usually from 46 µM), inactives show at the highest dose activity change, positive = activation, hits mostly activators | actives 1.3% (n = 330,000) | AID 504466, 2011; also: % of control where 0% means no effect; nearly all actives have a fitted effect of over 60% in size
#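 Step 1: seed 2,000 HEK293T ELG1-luciferase cells per well. Step 2: add compound or DMSO, incubate 16 hr at 37 °C. Step 3: ONE-Glo, 30 min at room temperature, read luminescence.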
# SMN2 splice up: qHTS Assay for Enhancers of SMN2 Splice Variant Expression; HEK293 SMN2-luciferase splicing reporter, luminescence, 30-36 h; Potency, µM (top dose mostly 46.1 µM), for inactives: at the highest dose activity change, positive = activation, hits mostly activators; actives 2.8% (n = 210,000); also: % of control where 0% means no effect; nearly all actives have a fitted effect of over 55% in size
#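 HEK293 cells carry an SMN2 […]–luciferase reporter in which exon 7 inclusion puts luciferase in frame. Cells were plated 10-12 h before compound addition, then incubated 30-36 h at 37C. ONE-Glo luminescence was read; sodium butyrate at 4.5 mM final served as control.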
# FLuc modulator: qHTS profiling assay for firefly luciferase inhibitor/activator using purifed enzyme and Km concentrations of substrates (counterscreen for miR-21 project); Luciferin 4-monooxygenase (Photinus pyralis), P08659; purified FLuc, Km substrates, luminescence inhibition; Potency, µM (doses to about 57.5 µM), without a hit: at the highest dose activity change, negative = inhibition, usual class: inhibitors; actives 6.9% (n = 360,000);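 also: plate controls were vehicle for no effect and reference inhibitor for full effect; nearly all actives have a fitted effect of over 55% in size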
# Target sequence (P08659 whole entry, looked up): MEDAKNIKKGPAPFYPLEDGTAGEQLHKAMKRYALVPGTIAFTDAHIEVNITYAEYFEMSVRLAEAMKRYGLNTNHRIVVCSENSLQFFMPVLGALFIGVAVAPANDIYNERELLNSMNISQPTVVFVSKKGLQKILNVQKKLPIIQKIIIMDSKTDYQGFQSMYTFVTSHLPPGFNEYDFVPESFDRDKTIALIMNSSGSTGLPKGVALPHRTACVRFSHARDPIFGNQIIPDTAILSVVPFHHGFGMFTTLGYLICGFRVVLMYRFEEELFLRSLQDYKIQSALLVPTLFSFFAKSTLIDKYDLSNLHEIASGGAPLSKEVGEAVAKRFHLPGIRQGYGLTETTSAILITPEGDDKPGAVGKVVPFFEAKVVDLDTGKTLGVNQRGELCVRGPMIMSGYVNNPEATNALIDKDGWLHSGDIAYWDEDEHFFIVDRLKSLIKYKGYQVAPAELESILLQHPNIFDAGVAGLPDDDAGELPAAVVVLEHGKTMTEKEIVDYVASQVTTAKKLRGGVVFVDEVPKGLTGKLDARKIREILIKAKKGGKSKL
#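 Purified P. pyralis luciferase, 10 nM final, with Km-level 10 uM D-luciferin and 10 uM ATP in 50 mM Tris acetate pH 7.5, 10 mM Mg acetate, 0.01% Tween-20, 0.05% BSA; 6-point qHTS titration about 60 µM downward; luminescence read.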
# NPC1 prom act: qHTS Assay for NPC1 Promoter Activators. Huh7 NPC1 promoter luciferase reporter, 24 h. Potency, µM (doses to about 9.22 µM), without a hit: at the top dose activation, actives largely listed as activators. actives 2.4% (n = 320,000). AID 485313, 2010; also: % of control where 0% means no effect; nearly all actives have a fitted effect of over 60% in size
#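 Stable NPC1-promoter luciferase Huh7 line; cpd (DMSO) 24 h, 37 °C, 5% CO2; Amplite luciferase reagent 10 min RT; luminescence readout. qHTS format.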
# The depositor's hits bear a star; ? = inconclusive; · = not tested or not shown; [ ] = another dose, or the depositor's remark. Calls follow the shape of the dose curve; as a rule, active = well fitted curve in the direction sought with a large enough effect; inconclusive = small, poorly fitted or top-dose-only effect, or another doubt; inactive = no such curve, though single readings can be large; an effect the other way counts as inactive or inconclusive. Potency is read from the fitted curve at half-maximal effect.
SMILES,Luc counter,Rab9 promoter act,ELG1 genotox,SMN2 splice up,FLuc modulator,NPC1 prom act
CCOc1cc(/C=C2/C(=O)ON=C2C)cc(Br)c1O,·,-10%,2%,·,21µM*,-6%
O=C(Nc1cc2c(cc1C(=O)O)OCCCO2)c1ccc(C(F)(F)F)cc1,·,2.8µM*,18µM*,·,13µM*,4µM*
Cn1nnnc1SCCCNCc1ccc(-c2ccc(Br)cc2)o1,·,·,·,·,-13%,·
CCC(=O)N1CCc2cc(Br)cc(S(=O)(=O)CCC(=O)Nc3cccc(Cl)c3)c21,·,·,·,-1%,4%,·
CC1CCCCC12NC(=O)N(CC(=O)N1CCN(S(=O)(=O)Cc3ccccc3)CC1)C2=O (stereo unspecified),·,0%,0%,·,2%,1%
COc1cc(/C=N/NC(=O)CNC(=O)c2ccc3c(c2)OCCO3)ccc1O,-5%,5%,-4%,-7%,-3%,2%
Cc1ccc(NC(=O)CN2C(=O)C(c3ccc(F)cc3)=NC2(C)C)c(C)c1,·,·,·,7%,3%,·
c1cncc(-c2nc(-c3cccs3)cs2)c1,0%,19%,14%,-4%,27µM*,29%
Cc1cc(NC(=O)c2ccc(N3CCCC3)c([N+](=O)[O-])c2)no1,3%,12%,7%,10%,-8%,7%
c1ccc(-c2cccc(-c3ccccc3)n2)cc1,·,?,5%,·,12µM*,23%
COc1cc(OC)c(NC(=O)C2=C(C)C(=O)OC23CCN(C(C)=O)CC3)cc1Cl,·,·,·,·,1%,·
Cc1nn(C)c(C)c1C(C)NC(=O)c1cc(COc2ccc(F)c(F)c2)on1 (stereo unspecified),·,?,15%,·,21µM*,?
O=C1C2C3C=CC(CC3)C2C(=O)N1c1ccc2c(c1)OCO2 (stereo unspecified),3%,6%,1%,-16%,17µM*,0%
COc1ccccc1/C=C/c1nc2ccccc2n1C(C)C,·,·,·,?,3.4µM*,·
CCOC(=O)c1ccc(-n2c(N)c(C(=O)NCc3ccco3)sc2=S)cc1,-6%,-1%,-5%,4%,-19%,1%
C=CCNc1nc(N)c(C(=O)Nc2cc(C)on2)s1,-4%,?,16%,11µM*,17µM*,?
O=C(NNC(=O)c1cc2ccccc2cc1O)NC1CCCCC1,·,16%,3%,·,-3%,9%
CCN(CC)c1ccc(NC(=O)c2ccccc2OCC(=O)OC)cc1,1%,19%,-1%,12%,21µM*,17%
O=C(N/N=C/c1cccc(Oc2ccccc2)c1)c1cc[n+]([O-])cc1,2%,-4%,2%,1%,?,0%
Cc1ccc(OCC(=O)c2cc(C)n(C3CC3)c2C)c([N+](=O)[O-])n1,-1%,2%,12%,-8%,-18%,14%
COc1ccc2c(C(=O)c3ccc(C)cc3)n(Cc3ccc(C(N)=O)cc3)[n+]([O-])c2c1,·,?,?,·,13µM*,?
COc1ccc(C(=O)NCCn2cc(SCc3ccc(C(F)(F)F)cc3)c3ccccc32)cc1OC,·,·,·,0%,-11%,·
O=C(O/N=C1/CCSc2ccccc21)c1ccccc1,?,-5%,0%,-12%,0.67µM*,7%
Cc1cc(C(=O)OCC(N)=O)c(C)n1-c1ccccc1,1%,17%,16%,?,?,16%
Cc1cc(C)c(C(=O)CSc2n[nH]c(=O)n2C2CC2)cc1C,-4%,-1%,-4%,-29%,4%,0%
SMILES,Luc counter,Rab9 promoter act,ELG1 genotox,SMN2 splice up,FLuc modulator,NPC1 prom act
COc1cccc(C2=Nc3cccc4cccc(c34)N2)c1,-4%,18%,2%,1%,12µM*,?
Cc1ccc(S(=O)(=O)c2nnn3c2nc(NC2CCCCC2)c2sccc23)cc1C,·,·,·,·,-2%,·
Cc1ccc(S(=O)(=O)N2CCCC(c3nc4c(nnn4Cc4ccc(OC(F)(F)F)cc4)c(=O)[nH]3)C2)cc1 (stereo unspecified),·,·,·,-4%,3%,·
CC(C)(C)C(=O)Nc1cc2nn(-c3ccccc3)nc2cc1Cl,-3%,-16%,?,-95%,0.076µM*,-13%
Cc1cc(C)c2c(N)c(C(=O)Nc3ccc(C)c(C)c3)sc2n1,·,0.63µM*,1.2µM*,·,1.7µM*,1µM*
Oc1ccc2ccccc2c1/C=N/n1cnnc1,2%,0%,0%,4%,-1%,-6%
Cc1nc(N2CCOCC2)c2nc(-c3ccccc3)n(CCCN3CCCCC3C)c2n1 (stereo unspecified),-3%,·,·,8%,·,·
COc1ccccc1NC(=O)NCC(=O)Nc1ccc(F)c(F)c1,-3%,1%,10%,·,-3%,0%
CC(=O)Nc1cccc(C(=O)N/N=C/c2c[nH]c3ccccc23)c1,·,23%,4%,·,15µM*,28%
CCOc1ccc(-c2nnc(-c3ccncc3)o2)cc1,-17%,1.6µM*,20%,?,9.5µM*,1.8µM*
COc1ccccc1NC(=O)N1CCCC1C(=O)NCc1ccccc1F (stereo unspecified),-5%,-8%,13%,6.3µM*,-2%,1%
Cc1cc(NS(=O)(=O)c2ccc(NC(=O)/C=C/c3c(F)cccc3Cl)cc2)no1,·,0%,5%,·,?,1%
COCCN(CCOC)c1ncnc2c1cnn2-c1ccc(Cl)cc1,-2%,?,10µM*,?,15µM*,?
COc1cc(NC(=O)c2c(OC)cccc2OC)ccc1NC(=O)c1cc2ccccc2o1,·,?,15µM*,·,?,?
CCOC(=O)c1c(C)[nH]c(C)c1S(=O)(=O)NCC(=O)NCc1ccc(C)cc1,·,·,·,·,-1%,·
CN(C)C(=O)COC(=O)/C=C/c1cn(-c2ccccc2)nc1-c1cccs1,1%,0%,-5%,7%,19µM*,-3%
CN1CCN(c2ncc3c(n2)CCN(Cc2cc(Br)cs2)C3)CC1,·,·,·,·,-5%,·
Cc1ccc2c(CN3CCN(C(=O)c4ccc(F)cc4)CC3)cc(=O)oc2c1,·,·,·,-5%,1%,·
CN(CC(=O)Nc1ccc(Cl)c(Cl)c1)C(=O)c1cccc2cccnc12,·,4%,0%,·,3%,-5%
C=CCn1c(=O)c(C(=O)Nc2ccccc2O)c(O)c2ccccc21,-5%,7%,1%,3%,?,2%
Clc1ccc(CCNc2ncnc3nc[nH]c23)cc1,-1%,-7%,-2%,-63%,-19%,0%
COc1ccc(C=C2C(=O)c3ccccc3C2=O)cc1O,7.9µM*,-2%,-2%,20%,3.4µM*,0%
Cc1cccc(CC(=O)N2CC(=O)Nc3ccc(Br)cc3C2c2ccc(F)cc2)c1 (stereo unspecified),·,·,·,-9%,-6%,·
COc1ccc(NC(=O)COc2cccc3c2OC(C)(C)C3)cc1OC,·,-13%,-4%,·,4%,-3%
CC[C@@H]1CN2CCc3cc(OC)c(OC)cc3[C@@H]2C[C@@H]1C[C@H]1NCCc2cc(OC)c(OC)cc21,-1%,·,·,·,·,·
